The source of these data is PubChem BioAssay (NCI).

About 83,000 compounds went through this panel and 20% of them were active in at least one assay; those are over-represented in the sample as a whole.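 Results are percent growth after 48 hours of single-concentration exposure. 100 means growth as in untreated cells, lower positive values show inhibition; negative values down to -100 show cell death.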 The source made the active and inactive calls. How the source made its calls: active means growth percent below 10; inactive means the rest.

For one assay, the system named is NCI-H226 lung. Briefly: NCI-60 one-dose screen, 48 h (100 = growth as untreated, 0 = no growth, -100 = all killed). To be noted: 10 µM unless noted.
As to `C[C@@H]1CC[C@@H]2[C@@H]1[C@H](OC(=O)c1ccc3ccccc3c1)[C@]1(C3CCCCC3)C[C@@H](OC(=O)CO)[C@@]2(C)O1`, the growth is 51.8% (inactive).
`CN(C)c1ccc(C#Cc2c(F)cccc2Cl)cc1`: the growth was 90.4% (inactive).
As to `CCCN1CCN(c2ccc3nc(-c4ccc5nc(-c6cc(OC)c(OC)c(OC)c6)[nH]c5c4)[nH]c3c2)CC1`, the growth was 81.7% (inactive).
On the same count and under the same terms, then `O=C(NCCOCCOCCOCCNC(=O)c1cc2c(o1)C(=O)c1ccccc1C2=O)NC12CC3CC(CC(C3)C1)C2`, with -80.4% (active); and `COc1cc2c(cc1OC)-c1ccc3cc4c(cc3c1N(CCN(C)C)C2)OCO4`, with -84.7% (active).
Still for that read-out and setting: the figure for `O=C(NC(=S)Nc1ccc(-c2nc3ccccc3[nH]2)cc1)c1ccc2ccccc2c1` is 51.1% (inactive); for `CC[C@@H](C[C@H](CCO)c1ccccc1)c1cc2ccccc2o1` it is 88% (inactive); for `NC(N)=N/N=C/c1ccc(Br)cc1` it is 72.1% (inactive).
The same measure, in the same setting: then `CN(C)CCOC(=O)Nc1ccc(Cl)cc1`, with 88.8% (inactive).
On to `O=C(/C=C/C12c3ccccc3C(c3ccccc31)C1C(=O)N(c3ccc(Cl)cc3)C(=O)C12)c1ccccn1` (centres undefined), for which the growth was -49.3% (active).
`OC(c1cccc(OCc2ccccc2)c1)c1nnc(-c2ccccc2)o1` (centres undefined): the growth is 66.9% (inactive).
As for `O=C1N(c2ccccc2)C(=S)N[C@]12[C@H](c1ccccc1)C1CCCN1[C@]21C(=O)NC2C=CC(Cl)=C[C@H]21` (some centres undefined), the growth is 82.5% (inactive).
Take `COC(=O)/C(=C\c1ccc(OC)cc1)C(=O)N1c2ccccc2Sc2ccccc21`: the growth was 75.1% (inactive).
As to `Cc1ccc(S(=O)(=O)Nc2sccc2-c2nc(-c3ccccc3)no2)cc1`, the growth was 87.9% (inactive).
The same measure, in the same setting: the figure for `CCNCCNc1cc(-c2ccc(C(F)(F)F)cc2)c(C#N)c2nc3cc(Cl)c(Cl)cc3n12` is 99.8% (inactive).
The same measure, in the same setting: then `COc1ccc(/C=C(\C#N)n2nnc3ccccc32)cc1`, with 1.15% (active); and `CC(C)n1nc(C#Cc2cccc3cc(-c4cccc(C(F)(F)F)c4)ncc23)c2c(N)ncnc21`, with 48.2% (inactive); and `COC(=O)CNC(=O)C(=O)c1c(O)c(O)c(C(C)C)c2cc(C)c(-c3c(C)cc4c(C(C)C)c(O)c(O)c(C(=O)C(=O)NCC(=O)OC)c4c3O)c(O)c12`, with 54.6% (inactive).
Same read-out and setting: then `NC(=O)c1c(NC(=O)c2ccc(C(F)(F)F)cc2Cl)sc2c1CCC(=O)C2`, with -22.6% (active); and `C[C@@H](C[C@H](CCOCc1cccnc1)c1ccccc1)c1cc2ccccc2o1`, with 80.2% (inactive).
Consider `CCn1c(Sc2nnc(Nc3ccccc3)s2)nc2c1c(=O)n(C)c(=O)n2C`, for which the growth is 102% (inactive).
The same measure, in the same setting: then `Cc1cc(Cl)nc(N(CCCNc2ccnc3cc(Cl)ccc23)Cc2ccccn2)n1`, with 65% (inactive).
Same read-out and setting: then `OC(CBr)c1ccnc2ccccc12` (centres undefined), with 92.3% (inactive).
With `COc1cc(C2C=C(c3cccc(NC(C)=O)c3)Nc3ncnn32)cc(OC)c1OC` (centres undefined), the growth is 43.5% (inactive).
Turning to `CCCCOC(=O)c1ccc(NC(=O)C(C)N2CCOCC2)cc1` (centres undefined), the growth was 84.3% (inactive).

In another assay the test system is NCI-H322M lung. The assay is described as above. To be noted: 10 µM unless noted.
As to `COc1ccc(/C(C)=N/NS(=O)(=O)c2ccc(C)cc2)cc1OC`, the growth is 120% (inactive).
On to `C[C@@H]1C(=O)N(C[C@@H](Cc2ccccc2)NC(=O)OCc2ccccc2)[C@]1(Cc1ccccc1)C(=O)OCc1ccccc1`, for which the growth is 56.4% (inactive).
Still for that read-out and setting: then `NC(=Nc1ccc(N)cc1)C(N)=Nc1ccc(N)cc1`, with 105% (inactive); and `N#Cc1c(NC(=O)c2ccccc2I)sc2c1CCCC2`, with 88.5% (inactive).
The same measure, in the same setting: the figure for `Cc1ccc(Nc2ccc(Nc3ccc(C)cc3S(=O)(=O)O)c3c2C(=O)c2ccccc2C3=O)c(S(=O)(=O)O)c1` is 90% (inactive); for `C=C1C(=O)O[C@H]2[C@H]1CC/C(Cn1cc(CNCCc3c[nH]c4ccc(Cl)cc34)nn1)=C\CC[C@@]1(C)O[C@@H]21` it is 85.7% (inactive).
The same measure, in the same setting: then `Cn1cc(Nc2nccc(-c3ccc(N4CCCC4)c(C#N)c3)n2)cn1`, with 52% (inactive).
On to `CSc1ncc(C)c(Nc2ccc(Cl)cc2)n1`, for which the growth was 106% (inactive).
On the same count and under the same terms, then `COc1cc(/C=C2\C=C(c3ccccc3)N(CCc3ccccc3)C2=O)cc(OC)c1OC`, with 70.1% (inactive).
Regarding `O=c1cc(-c2ccc(OCc3ccccc3)cc2)oc2c(I)c(OCc3ccccc3)cc(OCc3ccccc3)c12`, the growth was 96.6% (inactive).
Same read-out and setting: the figure for `CC(=O)Nc1nccs1` is 88.2% (inactive); for `N[C@H]1CCC[C@@H]1NCCCCN1C(=O)c2cccc3cccc(c23)C1=O` it is 54.9% (inactive).
In the case of `N=C(N)c1ccc(-c2ccc(-c3ccc(Cl)cc3Cl)o2)nc1`, the growth was 30.7% (inactive).
As to `O=C1N/C(=N/O)S/C1=C/c1cn(-c2ccccc2)nc1-c1ccccc1`, the growth is 87.3% (inactive).
The same measure, in the same setting: the figure for `C[C@@H]1CC[C@@H]2[C@@H]1[C@H](OC(=O)c1ccc3ccccc3c1)[C@]1(C3CCCCC3)C[C@@H](OC(=O)CO)[C@@]2(C)O1` is 81.5% (inactive); for `CN(C)c1ccc(C#Cc2c(F)cccc2Cl)cc1` it is 86.7% (inactive); for `CCCN1CCN(c2ccc3nc(-c4ccc5nc(-c6cc(OC)c(OC)c(OC)c6)[nH]c5c4)[nH]c3c2)CC1` it is 94% (inactive).
For `O=C(NCCOCCOCCOCCNC(=O)c1cc2c(o1)C(=O)c1ccccc1C2=O)NC12CC3CC(CC(C3)C1)C2`, the growth is -59.5% (active).
Same read-out and setting: the figure for `COc1cc2c(cc1OC)-c1ccc3cc4c(cc3c1N(CCN(C)C)C2)OCO4` is -3.14% (active); for `O=C(NC(=S)Nc1ccc(-c2nc3ccccc3[nH]2)cc1)c1ccc2ccccc2c1` it is 21.5% (inactive).
As to `CC[C@@H](C[C@H](CCO)c1ccccc1)c1cc2ccccc2o1`, the growth was 92.9% (inactive).
Still for that read-out and setting: the figure for `NC(N)=N/N=C/c1ccc(Br)cc1` is 98.6% (inactive); for `CN(C)CCOC(=O)Nc1ccc(Cl)cc1` it is 92.2% (inactive).
For `O=C(/C=C/C12c3ccccc3C(c3ccccc31)C1C(=O)N(c3ccc(Cl)cc3)C(=O)C12)c1ccccn1` (centres undefined), the growth is 11.3% (inactive).
The same measure, in the same setting: the figure for `OC(c1cccc(OCc2ccccc2)c1)c1nnc(-c2ccccc2)o1` (centres undefined) is 120% (inactive); for `O=C1N(c2ccccc2)C(=S)N[C@]12[C@H](c1ccccc1)C1CCCN1[C@]21C(=O)NC2C=CC(Cl)=C[C@H]21` (some centres undefined) it is 99.2% (inactive).
Same read-out and setting: the figure for `COC(=O)/C(=C\c1ccc(OC)cc1)C(=O)N1c2ccccc2Sc2ccccc21` is 83% (inactive); for `Cc1ccc(S(=O)(=O)Nc2sccc2-c2nc(-c3ccccc3)no2)cc1` it is 82.1% (inactive).
As to `CCNCCNc1cc(-c2ccc(C(F)(F)F)cc2)c(C#N)c2nc3cc(Cl)c(Cl)cc3n12`, the growth is -95.4% (active).
The same measure, in the same setting: the figure for `COc1ccc(/C=C(\C#N)n2nnc3ccccc32)cc1` is 25.8% (inactive); for `CC(C)n1nc(C#Cc2cccc3cc(-c4cccc(C(F)(F)F)c4)ncc23)c2c(N)ncnc21` it is 94.8% (inactive); for `COC(=O)CNC(=O)C(=O)c1c(O)c(O)c(C(C)C)c2cc(C)c(-c3c(C)cc4c(C(C)C)c(O)c(O)c(C(=O)C(=O)NCC(=O)OC)c4c3O)c(O)c12` it is 22.1% (inactive).
The same measure, in the same setting: the figure for `NC(=O)c1c(NC(=O)c2ccc(C(F)(F)F)cc2Cl)sc2c1CCC(=O)C2` is 14% (inactive); for `C[C@@H](C[C@H](CCOCc1cccnc1)c1ccccc1)c1cc2ccccc2o1` it is 90.5% (inactive); for `CCn1c(Sc2nnc(Nc3ccccc3)s2)nc2c1c(=O)n(C)c(=O)n2C` it is 91.4% (inactive).
Same read-out and setting: then `Cc1cc(Cl)nc(N(CCCNc2ccnc3cc(Cl)ccc23)Cc2ccccn2)n1`, with 68.7% (inactive); and `OC(CBr)c1ccnc2ccccc12` (centres undefined), with 102% (inactive).
As for `COc1cc(C2C=C(c3cccc(NC(C)=O)c3)Nc3ncnn32)cc(OC)c1OC` (centres undefined), the growth is 37% (inactive).
With `CCCCOC(=O)c1ccc(NC(=O)C(C)N2CCOCC2)cc1` (centres undefined), the growth was 95.7% (inactive).
